This is an account of results in PubChem BioAssay (NCI).

About 83,000 compounds went through this panel and 20% of them were active in at least one assay; those are over-represented in the sample as a whole.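 Single-dose data. Exposure time 48 hours. Values below 10 considered active.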 Unmarked numbers belong to inactive results. The source made the active and inactive calls.

Some test systems named below: SR leukemia; RPMI-8226 leukemia; OVCAR-8 ovarian; OVCAR-5 ovarian; OVCAR-4 ovarian; SK-OV-3 ovarian; IGROV1 ovarian; OVCAR-3 ovarian; HS 578T breast; NCI/ADR-RES ovarian; T-47D breast; BT-549 breast; MDA-MB-435 melanoma; SW-620 colon; MCF7 breast; HCT-116 colon; HCC-2998 colon; KM12 colon.
Holding throughout (test): NCI-60 one-dose screen, 48 h (100 = growth as untreated, 0 = no growth, -100 = all killed)
Conditions in all cases: 10 µM unless noted

Turning to `CCOC(=O)CC1CSC(N/N=C(/C)c2cccc(C(F)(F)F)c2)=N1` (centres undefined), the growth in the experiment on SR leukemia is 99.6%; with RPMI-8226 leukemia it was 111%; with OVCAR-8 ovarian, 102%; in the experiment on OVCAR-5 ovarian it was 105%; with OVCAR-4 ovarian, 94.1%; with SK-OV-3 ovarian, 96.1%. Also, the growth is 94.5% with IGROV1 ovarian; 105% in the experiment with OVCAR-3 ovarian; 101% in the experiment with HS 578T breast; 101% in the experiment with NCI/ADR-RES ovarian; 104% in the experiment with T-47D breast; 85.6% in the experiment on BT-549 breast. Further, the growth was 101% in the experiment with MDA-MB-435 melanoma; 104% with SW-620 colon; 90.5% in the experiment on MCF7 breast; 96.9% in the experiment on HCT-116 colon; 101% in the experiment on HCC-2998 colon; 97.7% with KM12 colon.

Regarding `CN1CCN(Cc2ccc(NC(=O)c3cncc(C#Cc4c(N)ncc5c(F)cccc45)c3)cc2C(F)(F)F)CC1`, the growth with SR leukemia was -49% (active); in the experiment with RPMI-8226 leukemia, -26.5% (active); with OVCAR-8 ovarian it was -72.8% (active); in the experiment on OVCAR-5 ovarian it was -33.3% (active); in the experiment on OVCAR-4 ovarian, -59.1% (active); with SK-OV-3 ovarian, 2.69% (active). The growth with IGROV1 ovarian is -69.4% (active); in the experiment with OVCAR-3 ovarian, -84.8% (active); in the experiment with HS 578T breast, -25.8% (active); in the experiment on NCI/ADR-RES ovarian, -45.1% (active); in the experiment with T-47D breast it was -25.2% (active); with BT-549 breast, 12.5%. Also, the growth is -83% (active) in the experiment on MDA-MB-435 melanoma; -51.9% (active) in the experiment with SW-620 colon; -67.3% (active) with MCF7 breast; -89.1% (active) with HCT-116 colon; -11.9% (active) in the experiment with HCC-2998 colon; -72.9% (active) in the experiment on KM12 colon.

For `COc1ccc2c(c1)c(-c1nc(-c3cn(C)c4ccncc34)cs1)cn2C`, the growth in the experiment with SR leukemia is -26.1% (active); in the experiment with RPMI-8226 leukemia, -48% (active); in the experiment with OVCAR-8 ovarian, -3.91% (active); in the experiment on OVCAR-5 ovarian it was -16.7% (active); in the experiment on OVCAR-4 ovarian, -3.39% (active); in the experiment on SK-OV-3 ovarian it was 119%. Also, the growth in the experiment on IGROV1 ovarian is -2.51% (active); with OVCAR-3 ovarian it was -77.6% (active); in the experiment with HS 578T breast, 104%; with NCI/ADR-RES ovarian it was 10.2%; in the experiment with T-47D breast, 95.7%; with BT-549 breast, 91.2%. For the same compound, the growth was -90% (active) in the experiment on MDA-MB-435 melanoma; -77.5% (active) in the experiment on SW-620 colon; -55.7% (active) with MCF7 breast; -88.6% (active) in the experiment with HCT-116 colon; -54.1% (active) with HCC-2998 colon; -53.1% (active) with KM12 colon.

Regarding `COc1cc(CNC(=O)CCCC/C=C/C(C)C)ccc1OCc1cn(-c2cccc([N+](=O)[O-])c2)nn1`, the growth with SR leukemia is 78.4%; with RPMI-8226 leukemia, 65.9%; with OVCAR-8 ovarian, 76.9%; with OVCAR-5 ovarian it was 107%; in the experiment with OVCAR-4 ovarian it was 94.2%; in the experiment on SK-OV-3 ovarian it was 93.6%. Also, the growth with IGROV1 ovarian is 89.4%; in the experiment on OVCAR-3 ovarian it was 105%; in the experiment on HS 578T breast, 90.8%; in the experiment with NCI/ADR-RES ovarian it was 81.8%; in the experiment with T-47D breast, 72.3%; in the experiment on BT-549 breast, 96.3%. The growth in the experiment on MDA-MB-435 melanoma was 101%; in the experiment with SW-620 colon, 97.4%; in the experiment with MCF7 breast, 74.1%; in the experiment on HCT-116 colon, 42%; with HCC-2998 colon, 101%; with KM12 colon, 91.2%.

With `CCCc1cc(CCC)n2nc(N)nc2n1`, the growth in the experiment on SR leukemia was 109%; with RPMI-8226 leukemia it was 104%; with OVCAR-8 ovarian, 106%; with OVCAR-5 ovarian it was 98.8%; in the experiment with OVCAR-4 ovarian it was 116%; with SK-OV-3 ovarian, 105%. Besides, the growth with IGROV1 ovarian was 126%; with OVCAR-3 ovarian, 121%; in the experiment on HS 578T breast, 103%; in the experiment with NCI/ADR-RES ovarian, 109%; in the experiment on T-47D breast it was 110%; in the experiment on BT-549 breast it was 92.9%. In addition, the growth in the experiment with MDA-MB-435 melanoma was 110%; in the experiment with SW-620 colon it was 109%; with MCF7 breast it was 95.6%; with HCT-116 colon it was 103%; in the experiment with HCC-2998 colon, 98.1%; in the experiment on KM12 colon, 108%.

With `C=C(C)[C@@H]1CC[C@]2(COCCCNCCCN)CC[C@]3(C)[C@H](CC[C@@H]4[C@@]5(C)CC[C@H](OCCCN)C(C)(C)[C@@H]5CC[C@]43C)[C@@H]12`, the growth in the experiment with SR leukemia is -49.2% (active); in the experiment with RPMI-8226 leukemia, -51.7% (active); in the experiment with OVCAR-8 ovarian it was -66.3% (active); in the experiment with OVCAR-5 ovarian, -49% (active); in the experiment on OVCAR-4 ovarian, -79.4% (active); with SK-OV-3 ovarian, 102%. Further, the growth in the experiment on IGROV1 ovarian is -81.1% (active); with OVCAR-3 ovarian, 47.8%; in the experiment on HS 578T breast it was 87.4%; in the experiment on NCI/ADR-RES ovarian, -80.2% (active); in the experiment on T-47D breast, -65.2% (active); in the experiment with BT-549 breast, 99.6%. Moreover, the growth in the experiment with MDA-MB-435 melanoma was -91.2% (active); with SW-620 colon, -80.8% (active); in the experiment on MCF7 breast it was -77.9% (active); in the experiment with HCT-116 colon it was -82.5% (active); in the experiment on HCC-2998 colon, -24.8% (active); with KM12 colon it was -89.8% (active).

As to `CCCCN(CCC#N)C(N)=O`, the growth in the experiment with SR leukemia is 130%; with RPMI-8226 leukemia it was 113%; with OVCAR-8 ovarian, 107%; with OVCAR-5 ovarian, 106%; in the experiment with OVCAR-4 ovarian, 122%; in the experiment with SK-OV-3 ovarian, 109%. Also, the growth is 100% with IGROV1 ovarian; 89.7% in the experiment with OVCAR-3 ovarian; 105% with HS 578T breast; 109% in the experiment with NCI/ADR-RES ovarian; 100% in the experiment on T-47D breast; 109% in the experiment with BT-549 breast. Moreover, the growth is 110% in the experiment on MDA-MB-435 melanoma; 99.2% in the experiment on SW-620 colon; 105% with MCF7 breast; 106% with HCT-116 colon; 103% in the experiment on HCC-2998 colon; 105% in the experiment on KM12 colon.

As to `COc1ccc(C(=O)C2OC3=C(C(=O)CC(C)(C)C3)C2c2cccc(Oc3ccccc3)c2)cc1` (centres undefined), the growth in the experiment with SR leukemia is 71.2%; in the experiment on RPMI-8226 leukemia, 85.7%; with OVCAR-8 ovarian, 88.9%; with OVCAR-5 ovarian, 97.6%; in the experiment on OVCAR-4 ovarian it was 86.3%; in the experiment on SK-OV-3 ovarian, 91.4%. In addition, the growth in the experiment on IGROV1 ovarian is 95.9%; in the experiment with OVCAR-3 ovarian it was 103%; in the experiment with HS 578T breast, 93.4%; with NCI/ADR-RES ovarian, 92.7%; in the experiment on T-47D breast, 76%; in the experiment on BT-549 breast, 92.1%. In addition, the growth is 90.8% with MDA-MB-435 melanoma; 93.6% with SW-620 colon; 89.3% in the experiment with MCF7 breast; 84.6% in the experiment with HCT-116 colon; 113% in the experiment on HCC-2998 colon; 94.6% with KM12 colon.
